Our source for the growth values is PubChem BioAssay (NCI).

Holding throughout (assay): NCI-60 one-dose screen, 48 h (100 = growth as untreated, 0 = no growth, -100 = all killed)
Common to all, as to settings: 10 µM unless noted

For test [1], the system named is T-47D breast.
Test [2] concerns BT-549 breast.
In test [3] the test system is MDA-MB-435 melanoma.
The test system of test [4] is SW-620 colon.
Test [5] relates to MCF7 breast.
Test [6] deals with HCT-116 colon.
The subject of test [7] is HCC-2998 colon.
Test [8] concerns KM12 colon.

Compounds without any hit were thinned out: in the full panel of roughly 83,000, 20% have a hit.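 Cells were grown in 96-well plates and exposed to the test compound at a single concentration for 48 hours; results are reported as percent growth, with values below 10 considered active.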 A number with no mark means an inactive call. The source made the active and inactive calls.

Regarding `O=C(/C=C/c1ccccc1)Nc1ncc(Cc2ccccc2)s1`, the growth is 26.1% in test [1]; 42.9% in test [2]; -40.9% (active) in test [3]; 24.6% in test [4]; 17.2% in test [5]; 11.6% in test [6]. Moreover, the growth is 11.9% in test [7] and 6.06% (active) in test [8].

On to `CN1CCN(Cc2ccc(NC(=O)c3cncc(C#Cc4cncc5[nH]ncc45)c3)cc2C(F)(F)F)CC1`, for which the growth in test [1] was 31.3%; in test [2] it was 23.5%; in test [3] it was 2.84% (active); in test [4], -29.1% (active); in test [5], 20.5%; in test [6], 1.91% (active). Also, the growth was 6.34% (active) in test [7] and 3.69% (active) in test [8].

As to `N#Cc1c(-c2ccccc2)c(C#N)c2c(C#N)c(N)nn2c1N`, the growth in test [1] was 19.6%; in test [2], 47.4%; in test [3] it was -39.6% (active); in test [4], 25.4%; in test [5], 15.9%; in test [6], 24.2%. Also, the growth in test [7] is 61.4%; in test [8], 24.4%.

For `COc1ccc(C/C(C)=C(/c2ccc(OCCN3CCCCCC3)cc2)c2ccc(OC(=O)NCc3ccccc3)cc2)cc1`, the growth in test [1] is 50.8%; in test [2] it was 100%; in test [3], 95.3%; in test [4], 81.4%; in test [5], 29.9%; in test [6] it was 64.7%. In addition, the growth is 89.1% in test [7] and 80.9% in test [8].

Regarding `COc1cc(C(=O)c2c(-c3ccccc3)oc3c(OC)cccc23)cc(OC)c1O`, the growth in test [1] is 44%; in test [2], 11.7%; in test [3], -30.4% (active); in test [4] it was 22.7%; in test [5] it was 14.1%; in test [6], 10.2%. For the same compound, the values for the growth in test [7] and in test [8] were -3.66% (active) and 16.6%, respectively.

As to `COc1cc(C2=NN(C(C)=O)C(c3ccc(N(C)C)cc3)C2)cc(OC)c1OC` (stereo not given), the growth is 86.6% in test [1]; 94.4% in test [2]; 94.9% in test [3]; 94.9% in test [4]; 93.1% in test [5]; 86.9% in test [6]. Further, the growth in test [7] is 102%; in test [8], 95.4%.

In the case of `CCOC(=O)CSc1nc2sc3c(c2c(=O)n1-c1ccc([N+](=O)[O-])cc1)CCCCC3`, the growth in test [1] was 76.7%; in test [2], 97.2%; in test [3] it was 77.3%; in test [4], 81.3%; in test [5] it was 76.2%; in test [6], 51.3%. The growth in test [7] is 82%; in test [8] it was 89.7%.

On to `CC(C)c1ccc(-n2c(=S)[nH]c3sc4c(c3c2=O)CCC(=O)C4)cc1`, for which the growth in test [1] was 11.7%; in test [2] it was 26.3%; in test [3], 91.8%; in test [4], 48.5%; in test [5], 85.4%; in test [6] it was 53.5%. Also, the growth was 40.1% in test [7] and 18.6% in test [8].

As to `Cc1cc2nc3c4ccccc4n(CCN(C)C)c3nc2cc1C`, the growth in test [1] is 32.2%; in test [2], 53.1%; in test [3] it was 8.26% (active); in test [4], -30.8% (active); in test [5] it was -0.456% (active); in test [6] it was 7.19% (active). Further, the values for the growth in test [7] and in test [8] were 22.1% and 17.4%, respectively.

Regarding `COc1ccc2c(c1)c(-c1nonc1-c1c[nH]c3ccc(Br)cc13)cn2C`, the growth in test [1] is 25.7%; in test [2], 63.6%; in test [3] it was 6.34% (active); in test [4] it was 33.7%; in test [5], 24.9%; in test [6] it was 31.6%. Further, the growth is 38.7% in test [7] and 14.5% in test [8].

For the compound `COc1ccc(OC)c(-c2cn3nc(-c4c[nH]c5ccc(Br)cc45)sc3n2)c1`, the growth was 35.2% in test [1]; 76.2% in test [2]; 24% in test [3]; -3.33% (active) in test [4]; 12.5% in test [5]; 13.2% in test [6]. Also, the growth in test [7] is 27.2%; in test [8], 11%.

Turning to `N=C(N)c1ccc(-c2ccc(-c3ccc(Cl)cc3Cl)s2)cc1F`, the growth in test [1] was 14.8%; in test [2] it was 84.8%; in test [3], -79.9% (active); in test [4], -64% (active); in test [5], -65.8% (active); in test [6] it was -36.6% (active). The results for the growth in test [7] and in test [8] were -81.7% (active) and -86.3% (active), respectively.

As to `CCOC(=O)/C=C/c1c(C)[nH]c(=O)[nH]c1=O`, the growth is 102% in test [1]; 99.1% in test [2]; 109% in test [3]; 56.7% in test [4]; 69.6% in test [5]; 53% in test [6]. Further, the figures for the growth in test [7] and in test [8] were 107% and 93.4%, respectively.

As to `O=C(CCCCNC(=O)c1cc(=O)c(O)co1)Nc1ccccc1`, the growth was 34.6% in test [1]; 98.4% in test [2]; 98.1% in test [3]; 45.8% in test [4]; 66.1% in test [5]; 30% in test [6]. In addition, the growth was 110% in test [7] and 99.7% in test [8].

Consider `CCN(CC)CCCC(C)Nc1ccc2cc(OC)ccc2n1` (stereo not given), for which the growth in test [1] was 103%; in test [2] it was 107%; in test [3], 104%; in test [4] it was 94.4%; in test [5], 84.2%; in test [6] it was 102%. The figures for the growth in test [7] and in test [8] were 101% and 93.2%, respectively.
